Source: PubChem BioAssay
Most compounds without a hit are left out; they make up all but 2.8% or so of the library.
PI5P4K alpha inh – blocks human PI5P4K alpha kinase activity | PI5P4Kalpha enzyme, ADP-Glo luminescence, 60 min; stronger effect = lower value | max response, % | hit rate 1.2% among 330,000; active means max response of -50% or lower; inconclusive means between -30% and -50%; inactive means -30% or higher; further: value at the top dose of about 77 µM; on the % scale 0 is the no-effect control and ±100 the full control effect
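ADP-Glo luminescence end-point read after a 60 min room-temperature kinase reaction of PI5P4Kalpha plus substrate, initiated with ATP at 5 microM final. Buffer: 0.038 M HEPES pH 7.4, EGTA, 0.1% CHAPS, 5% DMSO.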
Pol kappa inh-1 – DNA polymerase kappa (human) inhibition; Q9UBT6; purified Pol kappa, fluorescent DNA synthesis assay, 10 min; Potency, µM (doses to about 107 µM), for the others: at the top dose activity, negative = inhibition, actives largely listed as inhibitors; hit rate 0.53% among 400,000; AID 588579; further: potency means the concentration at half of the fitted maximal effect; on the % scale 0 is the no-effect control and ±100 the full control effect
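Kinetic fluorescence screen: compound preincubated 15 min RT with 10 nM enzyme; 50 nM substrate (final) initiates; reads at 0/10 min.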
Pol eta inh-1 – blocks human DNA polymerase eta activity; Q9Y253; recombinant Pol eta, fluorescent DNA replication assay; Potency, µM (titrated, usually from 114 µM), inactives show top-dose activity change, negative = inhibition, usual class: inhibitors; hit rate 1.2% among 390,000; AID 588591; further: potency means the concentration at half of the fitted maximal effect; on the % scale 0 is the no-effect control and ±100 the full control effect
Target sequence (Q9Y253 whole entry, looked up): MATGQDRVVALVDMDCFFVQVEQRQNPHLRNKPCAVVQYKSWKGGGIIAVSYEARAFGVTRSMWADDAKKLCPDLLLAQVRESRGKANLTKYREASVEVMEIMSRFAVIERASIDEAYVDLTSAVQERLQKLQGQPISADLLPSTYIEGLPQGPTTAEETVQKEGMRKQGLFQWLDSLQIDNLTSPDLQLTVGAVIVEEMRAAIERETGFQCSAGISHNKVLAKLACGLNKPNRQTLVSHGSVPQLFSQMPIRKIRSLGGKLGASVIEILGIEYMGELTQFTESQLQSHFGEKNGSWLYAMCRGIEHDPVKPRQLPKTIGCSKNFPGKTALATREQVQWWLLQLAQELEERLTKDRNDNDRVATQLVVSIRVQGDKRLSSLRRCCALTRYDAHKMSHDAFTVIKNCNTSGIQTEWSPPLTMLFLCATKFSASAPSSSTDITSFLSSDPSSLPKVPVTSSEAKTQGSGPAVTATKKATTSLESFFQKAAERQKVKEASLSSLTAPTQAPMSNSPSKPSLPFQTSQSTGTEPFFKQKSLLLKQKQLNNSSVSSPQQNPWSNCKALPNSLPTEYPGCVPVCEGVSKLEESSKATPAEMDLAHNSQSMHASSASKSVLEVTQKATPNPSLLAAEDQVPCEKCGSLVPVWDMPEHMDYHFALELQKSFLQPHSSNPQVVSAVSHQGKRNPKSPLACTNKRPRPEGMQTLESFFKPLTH
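Pol eta (10 nM) was preincubated with compounds for 15 min at room temperature, after which fluorescent replication substrate (50 nM final) was added to start the reaction. Fluorescence was read kinetically at 0 and 10 min.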
Pol beta inh – DNA polymerase beta (human) inhibition | Pol beta primer extension/strand displacement, fluorescence kinetic | AID 485314 | P06746 | hit rate 1.3% among 340,000 | Potency, µM (highest dose often 114 µM), for the others: at the top dose activity change, negative = inhibition, hits mostly inhibitors; further: potency means the concentration at half of the fitted maximal effect; on the % scale 0 is the no-effect control and ±100 the full control effect
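Preincubation: enzyme (10 nM) with compound, 15 min, RT. Reaction: substrate added to 50 nM final. Reads: 0 and 10 min. Analysis: normalized, Hill fit.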
Pol iota inh – blocks human DNA polymerase iota activity. Q9UNA4. Pol iota fluorescent replication assay, 10 min. Potency, µM (highest dose often 115 µM), inactives show top-dose activity, negative = inhibition, usual class: inhibitors. hit rate 1% among 390,000; further: potency means the concentration at half of the fitted maximal effect
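Pol iota at 10 nM preincubated 15 min with compounds at room temperature; reaction started with fluorescent substrate, 50 nM final. Fluorescence read kinetically at 0 and 10 min; buffer-only wells as negative control.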
PI4K2A inh – PI4K2A (human) kinase inhibition. Q9BTU6. purified PI4K2A, ADP-Glo luminescence, 1 h; stronger effect = lower value. activity change, negative = inhibition, % at 76.9 µM. hit rate 0.13% among 420,000; in the data active means activity change below about -50%; inconclusive means mostly about -30% to -49%;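 further: -100% = wells without enzyme as full effect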
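ADP-Glo luminescence measured ADP generated by PI4K2A enzyme (4 ug/mL before mixing) with 1.2 mM PI substrate (pre-mix) and 300 microM ATP (pre-mix). Tris pH7.5 buffer with MgCl2, Triton X-100; 1 h reaction at ambient temperature.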
Pol kappa inh-2 – confirmation of human DNA polymerase kappa inhibitors | Potency, µM, usual class: inhibitors | hit rate 76% among 920 | shares compounds with Pol eta inh-1 | purified Pol-kappa, fluorescent strand-displacement substrate; further: potency means the concentration at half of the fitted maximal effect
Pol eta inh-2 – Pol eta (human) inhibition, cherry-pick confirmation; Potency, µM, hits mostly inhibitors; hit rate 64% among 2,600; Pol eta primer extension, TAMRA/BHQ fluorescence, 10 min; shares compounds with Pol eta inh-1; AID 720502; further: potency means the concentration at half of the fitted maximal effect
* = called active by the depositor; ? = inconclusive; · = no result given; [ ] = dose if it differs, or a comment. Unless noted, the call rests on the fitted dose curve; in most records, active means well fitted inhibition curve with a large enough effect; inconclusive means small, poorly fitted or top-dose-only effect, or another doubt; inactive means no such curve, though single readings can be large or run the other way.

SMILES | PI5P4K alpha inh | Pol kappa inh-1 | Pol eta inh-1 | Pol beta inh | Pol iota inh | PI4K2A inh | Pol eta inh-2 | others
CC(=O)Nc1ccc(Nc2nc3ccccc3nc2NS(=O)(=O)c2ccc(Cl)c([N+](=O)[O-])c2)cc1 | -25 | ? | 22µM* | · | ? | -1 | ?
Cc1ccc2nc(/C(C#N)=C/c3ccc(-c4ccccc4C(=O)O)o3)[nH]c2c1 | ? | ? | 20µM* | 22µM* | ? | -5 | · | Pol kappa inh-2=?
CCOc1ccccc1NC(=O)CN1C(=O)C(=O)c2ccccc21 | · | -3% | -14% | -17% | 19% | 18 | ·
O=C(O)/C(=C/c1ccco1)NC(=O)c1ccccc1 | -10 | -39% | 11µM* | 40µM* | ? | 6 | ? | Pol kappa inh-2=47*
O=C(c1ccco1)N1CCC2(CCCN(c3ccncc3)C2)CC1 | · | 3%[60.1 µM] | · | · | · | · | ·
O=C(NN1C(=O)/C(=C/c2cccc(O)c2)SC1=S)c1ccccc1O | -18 | -16% | ? | 0% | ? | -3 | ·
O=C(O)C1C2C=CC3(O2)C1C(=O)N1c2ccccc2C2OCCC2C13 (stereo not drawn) | · | -33% | 35µM* | 40µM* | ? | -3 | ?
COc1cc(/C=C(\C#N)C(=O)N2CCOCC2)ccc1OCc1ccccc1 | 3 | -9% | -10% | 32% | 15% | 1 | ·
COc1ccc(/C=N\NC(=O)c2ccc([N+](=O)[O-])c(C)c2)cc1COc1ccccc1C(N)=O | -13 | -12% | -20% | ? | 45% | 2 | · | Pol kappa inh-2=38*
COc1cccc(CNC(=O)c2ccc3c(c2)N(C)C(=O)C2CCCCN32)c1 (stereo not drawn) | · | -6%[60.1 µM] | 2% | 11% | -10% | -1 | ·
Cc1ccc(NC(=O)Cn2c(=O)n(-c3ccc(C)cc3)c(=O)c3ccc(C(=O)NCc4ccccc4Cl)cc32)cc1 | · | 6% | 5% | 31% | -10% | 3 | ·
O=C(O)c1ccc(/C=C/c2nc3sc4c(c3c(=O)[nH]2)CCC4)cc1 | 1 | ? | 22µM* | -11% | 14µM* | -1 | ?
CCC[N+](C)(C)c1ccc(/C=C/c2ccncc2)cc1 | · | -27% | · | · | ? | · | ·
O=C(O)c1ccc(Cn2nnc3sc4c(c3c2=O)CCCC4)cc1 | -12 | ? | 20µM* | 12% | ? | -2 | ?
CCc1ccc(S(=O)(=O)Nc2cc(SCC(=O)O)c(O)c3ccccc23)cc1 | ? | ? | 50µM* | ? | 5.6µM* | ? | ?
CNC(=S)N/N=C/c1ccc(-c2ccc(C(=O)O)cc2)o1 | -62* | ? | 22µM* | ? | ? | -26 | 34*
CCOC(=O)c1ccc(NC(=O)c2c(NCc3cccs3)sc3c2CCCCC3)cc1 | · | -8%[60.1 µM] | 79µM* | ? | ? | -14 | ?
C=C[C@@H]1c2cc(C)ccc2N(S(=O)(=O)c2ccc(C)cc2)[C@H](c2ccc(C(C)(F)F)cc2)C1(C#N)C#N | · | 4% | · | · | 29% | · | ·
NS(=O)(=O)c1ccc(N/N=C/c2ccccc2C(=O)O)c([N+](=O)[O-])c1 | -7 | -18% | -5% | 1% | 58% | -2 | ·
N#Cc1ccsc1NC(=O)COC(=O)CCS(=O)(=O)c1ccccc1 | -56* | ? | 32µM* | · | ? | 2 | ?
COc1ccccc1/C=C1/SC(=O)N(CCC(=O)Nc2ccc(S(=O)(=O)Nc3nccs3)cc2)C1=O | -29 | -14% | 20µM* | ? | 50µM* | -2 | ?
O=C(NCCc1csc2nc(-c3ccccc3F)nn12)c1ccco1 | · | -7%[60.1 µM] | -5% | -30% | 18% | 1 | ·
COc1cc(C2C(C#N)=C(N)OC3=C2C(=O)CC(C)(C)C3)cc2c1OCO2 (stereo not drawn) | -59* | ? | ? | · | 25µM* | -4 | ?
C[C@H](N)C(=O)N[C@@H](C)C(=O)NC1[C@H]2CN(c3nc4c(cc3F)c(=O)c(C(=O)O)cn4-c3ccc(F)cc3F)C[C@@H]12 (stereo partly drawn) | · | · | · | · | · | 1 | ·
O=C(NCc1cccs1)C1CC(c2ccc(Cl)cc2)=NO1 (stereo not drawn) | 5 | 1% | 7% | -16% | 27% | 1 | ·
SMILES | PI5P4K alpha inh | Pol kappa inh-1 | Pol eta inh-1 | Pol beta inh | Pol iota inh | PI4K2A inh | Pol eta inh-2 | others
CCn1c(C)c(C)c2cc(C(=O)NCCCN3CCCCC3)ccc21 | 3 | 0% | -11% | 0% | 41% | -2 | ·
CC(=O)Nc1ccc(NC(=S)NC(=O)/C=C/c2ccco2)cc1 | -64* | 45µM* | 28µM* | -3% | ? | -20 | 60*
COc1ccc(OCC(=O)OCc2cc(=O)n3nc(-c4cccs4)sc3n2)cc1 | · | 3% | ? | ? | -14% | -26 | ·
Cn1c(SCC(=O)Nc2ccc(C(=O)O)cc2)nnc1-c1ccccn1 | · | · | · | · | · | 2 | ·
Oc1c(Br)cc(C=Nc2ccc3nc(-c4ccccc4)[nH]c3c2)c(O)c1Br | -71* | 50µM* | 14µM* | ? | ? | -29 | 30* | Pol kappa inh-2=9.5*
COc1ccc(/C=C2\SC(=S)N(NS(=O)(=O)c3ccc(C)cc3)C2=O)c(OC)c1 | -76* | -9% | ? | ? | 32% | -6 | 21*
CCOc1ccc(NC(=O)Cn2c(=O)n(CCCCCC(=O)NCc3ccccc3)c(=O)c3sccc32)cc1 | · | 6% | · | 16% | 5% | -3 | ·
COc1c(C=O)c(O)cc2c1C(=O)c1ccccc1C2=O | · | -11%[19.4 µM] | · | · | · | · | ·
Cc1cc(C)cc(NC(=O)Nc2ccc(-n3ccc(C(F)(F)F)n3)cc2)c1 | 16 | -8% | -9% | -2% | -22% | 5 | ·
CC1=NOC(=O)/C1=C\c1ccc(-c2ccc(Br)cc2)o1 | ? | -14% | 20µM* | 32µM* | ? | -10 | 85*
O=C(O)c1ccc2c(=O)n3cc(C(=O)c4ccccc4O)cc(Cl)c3nc2c1 | ? | -51% | 8.9µM* | ? | ? | -3 | 12*
C#CCOCCOCCOCCNc1nc(N2CCN(C(=O)CCCCCCCCCCNC(=O)Cn3cc(C[C@@H](C)O)nn3)CC2)nc(N2CCN(C(=O)CCCCCCCCCCNC(=O)[C@H](CO)n3cc(CCCSC)nn3)CC2)n1 | -3 | 3% | -18% | · | 25% | -3 | ·
